Results as given in PubChem BioAssay AID1347120 (National Center for Advancing Translational Sciences (NCATS), 2019).
Among all 390,000 compounds or so, about 930 (0.24%) were called active. Where a call stands in place of a potency, no number is given. Roughly 5% stayed inconclusive and do not appear here. The call rests on the fitted dose curve; in most records, active means well fitted activation curve with a large enough effect; inconclusive means small, poorly fitted or top-dose-only effect; inactive means no such curve, though single readings can be large or run the other way. For the sample, actives were picked, then their nearest neighbours and some compounds at random.

Test: qHTS for Suppressors of FUS Proteinopathy: Primary screen using FUS-linked yeast assay; further: nearly all actives have a fitted effect of over 55% in size
Details: S. cerevisiae FUS-expressing, OD600, 24 h; Potency: growth rescue; series mostly up to 76.6 µM
Source text: Several widespread neurodegenerative diseases, including Alzheimer disease, Huntington disease, Frontotemporal Lobar Degeneration (FTLD) and Amyotrophic Lateral Sclerosis (ALS), share a common pathological feature, namely accumulation of specific protein aggregates in diseased tissue. These diseases which is associated with protein misfolding (proteinopathies) have become increasingly problematic as the population ages and life expectancies are extended. Most proteinopathies are currently incurable, a situation confounded by the fact that the basis of neurodegeneration is generally poorly understood. There exists urgent and significant need to find therapeutics that can inhibit the toxicity associated with protein aggregation. A novel approach to understand the underlying mechanisms of neurodegenerative diseases has recently emerged in which the disease conditions are modeled in the yeast (Saccharomyces cerevisiae), a tractable eukaryotic organism with conserved protein quality control mechanisms. Yeast offers quick and reliable genetic manipulations and can be easily tailored to high-throughput screening (HTS).
For this project, a yeast model of the FUS proteinopathies (a spectrum of neurodegenerative diseases that include ALS and a subtype of FTLD) was generated and employed. The cytoplasmic accumulation of the DNA/RNA-binding protein FUS (also known as TLS) is causative to both familial and sporadic forms of ALS and FTLD. This yeast model recapitulates neuronal pathology by showing severe cytotoxicity associated with cytoplasmic accumulation of FUS aggregates and a specific interaction between FUS and TDP-43, another ALS-associated protein. […] Specifically, the cellular accumulation of misfolded FUS that disrupts RNA homeostasis in both yeast and higher eukaryotes. This model was validated to be suitable for quantitative HTS (qHTS) use for finding genetic or chemical factors that restore growth. […] Identified compounds that inhibits FUS-yeast toxicity is flagged, re-acquired, and validated for further investigation and optimization.
NIH Chemical Genomics Center [NCGC]
NIH Molecular Libraries Probe Production Centers Network [MLPCN]
Assay Submitter (PI): Frank Shewmaker PhD, Uniformed Services University of the Health Sciences
Compound CP55940 was used as the positive control. Column 1 was treated with CP55940 titration from 92uM (final concentration, 1:2 dilution), while Column 2 was treated with top dose 92uM. Columns 3 and 4 were treated with DMSO only as negative control to assess background and noise signal.
Four hundred fifty microliter of cultured yeast (in 20mL rich medium) provided by Dr. Shewmaker lab was incubated at 30C at 99% humidity for 3hr. The culture was then spun down at 4000rpm for 5min and the cell pellet was resuspended in 2mL of Sdmin Media + ALU(330) + 2.5% Raffinose. One hundred microliter of the suspension was added to 900uL of water and OD of the solution was obtained. Twenty mL of responding medium (provided by Shewmaker lab) + 2.5% raffinose was added to ensure cell density of 0.1; the solution was incubated overnight. Working cell solution (FUS-yeast in Sdmi + Sdmi + 1X ALU + 2% galactose media) was prepared (final OD at 0.005) and 3uL was dispensed in a 1536-well Aurora high based clear bottom assay plates. Controls and library compounds (at various final concentrations from 40uM to 0.32uM) were added using a 1536-well pin array using the Kalypsys pin-tool. The plates were then incubated for 24hrs in a cell-culture incubator (30C; 99% humidity). Absorbance at 600nm was then read using the PerkinElmer ViewLux plate reader.
Potency means the concentration at half of the fitted maximal effect.

Compound | Potency
Cc1ccc(NC(=O)c2nc(S(=O)(=O)Cc3cccc(C)c3)ncc2Cl)cc1 | inactive
Cc1cc(C(=O)Nc2cccc(C(F)(F)F)c2)c2c(C)nn(-c3cccc(F)c3)c2n1 | inactive
CCOc1cc(C2C(C(=O)c3ccco3)=C(O)C(=O)N2Cc2ccccc2)ccc1O (stereo not given) | inactive
COc1ccc(C2=NN(C(=O)CSc3nc(=O)n4ccc(C)cc4n3)C(c3ccc(C)cc3)C2)cc1 (stereo not given) | inactive
CCOC(=O)N1CCN(C(=O)C[C@H]2C[C@@]3(C(=O)OC)C(=C[C@H](C(C)(C)C)O[C@@H]3C)N(Cc3ccc(Cl)cc3Cl)C2=O)CC1 | 6.31 µM (active)
COc1ccccc1CNC(=O)Cn1nc(C)c2nn(-c3ccc(Cl)cc3)c(C)c2c1=O | inactive
CCc1ccc(S(=O)(=O)c2nnn3c2nc(NCc2ccccc2OC)c2cc(Cl)ccc23)cc1 | inactive
CC(C)c1ccc(NC(=O)c2ccc3c(O)c(S(=O)(=O)c4ccccc4)c(=O)[nH]c3c2)cc1 | inactive
Cc1ccc(Cl)cc1-n1ncc2c(N3CCC(C(N)=O)CC3)ncnc21 | inactive
CCN(Cc1ccccc1)S(=O)(=O)c1ccc2c(c1)CCCN2C(C)=O | inactive
COc1ccc(CCNC(=O)c2nn(C)c3c2CSc2ccccc2-3)cc1OC | inactive
Cc1ccc(CNC(=O)CSC2=Nc3ccccc3C3=NC(C)C(=O)N23)cc1 (stereo not given) | inactive
COc1ccc(N2CCN(c3cc(C)nc4nncn34)CC2)cc1 | inactive
CN(Cc1ccccc1)C(=O)CCS(=O)(=O)c1cc(Br)cc2c1N(C(=O)C1CC1)CC2 | inactive
Cc1ccc(CN2C(=O)SC(Nc3ccccc3)C2=O)cc1 (stereo not given) | inactive
CC1C(=O)Nc2ccc(S(=O)(=O)N3CCN(c4ccccc4F)CC3)cc2NC1=O (stereo not given) | inactive
COc1cccc(CNC(=O)c2ccc3c(c2)sc2nc(-c4cccc(OC)c4)cn23)c1 | inactive
COc1ccc(NC(=O)C2=CC(c3ccc(OC)c(OC)c3)=NS(=O)(=O)N2C)cc1 | 31.6 µM (active)
O=C(CNC(=O)OCc1ccccc1)Oc1cc2oc(=O)cc(-c3ccccc3)c2cc1Cl | 12.6 µM (active)
COc1ccc(C2C(=O)N(C3CCCCCC3)CC(=O)N2CCc2ccc(Cl)cc2)cc1OC (stereo not given) | inactive
COc1ccccc1C1/C(=C(/O)c2ccc(OC(C)C)cc2)C(=O)C(=O)N1c1cc(C)on1 (stereo not given) | 20 µM (active)
Cc1ccc(NC(=O)C(c2ccccc2)N2CCN(C(=O)c3ccco3)CC2)cc1 (stereo not given) | inactive
CN(c1ccccc1)S(=O)(=O)c1ccc(NC(=O)COc2ccccc2)cc1 | inactive

Compound | Potency
CCOc1ccccc1NC(=O)C1CCCN(S(=O)(=O)c2cn(C)cn2)C1 (stereo not given) | inactive
Cc1cccc(NC(=O)C2CCCN2S(=O)(=O)c2cccc3nsnc23)c1C (stereo not given) | inactive
CC(NC(=O)c1cc(Sc2ccc(F)cc2F)nc2ccccc12)c1ccccc1 (stereo not given) | inactive
COc1ccccc1NC(=O)c1sc2nc(C)c(C(=O)Nc3ccc(Cl)cc3)c(-c3ccc(Br)cc3)c2c1N | inactive
COc1ccc(N2CCN(S(=O)(=O)c3ccc4c(c3)NC(=O)C(C)C(=O)N4)CC2)cc1 (stereo not given) | inactive
CCCn1c(C)cc(/C=C(\C#N)C(=O)OCC(=O)N(C)c2c(N)n(Cc3ccccc3)c(=O)[nH]c2=O)c1C | 25.1 µM (active)
COc1ccc(C2=NS(=O)(=O)N(C)C(C(=O)NC(C)c3ccccc3)=C2)cc1 (stereo not given) | inactive
CCc1cc2c(cc3c(=O)n(CC(=O)NCCc4ccc(OC)c(OC)c4)ncn32)s1 | inactive
CCOC(=O)c1c(NC(C)=O)c2c3c(sc2n1Cc1c(C)cc(C)cc1C)CCCC3 | inactive
COc1cccc(OC)c1OCCN1CCN(C(=O)c2ccco2)CC1 | inactive
CN1C(=O)c2[nH]nc(-c3ccc(F)cc3)c2C1c1ccccn1 (stereo not given) | inactive
CC(C)c1ccc(S(=O)(=O)Nc2ccc(O)c(Sc3nc4ccccc4s3)c2)cc1 | inactive
Cc1ccc(Cl)cc1NC(=O)CCC(=O)N1CC(C)Sc2ccccc21 (stereo not given) | inactive
COc1ccccc1-c1cc2nc(NCc3cccc(Cl)c3)ccn2n1 | inactive
N#C/C(=C\c1cccc(F)c1)c1nc(-c2cc3c(ccc4ccccc43)oc2=O)cs1 | inactive
COc1ccc(-c2cn3c(n2)sc2cc(C(=O)Nc4ccccc4F)ccc23)cc1 | inactive
CCOC(=O)C1=C(c2ccccc2)Nc2ncnn2C1c1ccc(Cl)cc1 (stereo not given) | inactive
CCOC(=O)N1CCN(S(=O)(=O)c2cc(Br)cc3c2N(C(=O)C2CC2)CC3)CC1 | inactive
NS(=O)(=O)c1ccc(CCNC(=O)CCCCCn2c(=O)[nH]c3ccccc3c2=O)cc1 | inactive
CCOc1ccc(NC(=O)c2c(NC(=O)Cc3ccccc3)sc3c2CCCCC3)cc1 | inactive
Cc1cccc(-n2ncc(C(=O)N3CCc4ccccc4C3)c2C2CCN(C(=O)OC(C)(C)C)CC2)c1 | inactive
CC(C)(C)OC(=O)C[C@@H]1C/C=C\C[C@@H](CC(=O)N[C@H](CO)Cc2ccccc2)C(=O)NCCOC1=O | inactive
O=C(CN1CCOCC1)Nc1c2c(nc3c1CCC3)CCC2 | inactive

Compound | Potency
COc1ccc(NC(=O)NC(C)c2c(-n3cccc3)sc(C)c2C)cc1OC (stereo not given) | inactive
CCN1C(=O)[C@H]2[C@@H](c3ccc(-c4ccc(OC)cc4)cc3)N[C@@](Cc3ccccc3)(C(=O)OC)[C@H]2C1=O | inactive
Cc1onc(-c2ccc(F)cc2F)c1C(=O)Nc1cccc(C(F)(F)F)c1 | inactive
CCN1C(=O)[C@H]2[C@@H](c3ccc(SC4CCCCC4)c(OC)c3)N[C@@](Cc3ccccc3)(C(=O)OC)[C@H]2C1=O | inactive
CCN(C(=O)COC(=O)CCOc1cccc(C)c1)c1c(N)n(Cc2ccccc2)c(=O)[nH]c1=O | inactive
CCOCCCn1c(SCC(=O)Nc2ccc(CC)cc2)nc2ccccc2c1=O | inactive
CCOc1ccccc1N(CC)C(=O)Nc1cn(C)c(=O)c2ccccc12 | inactive
CCOC(=O)C1=C(C)NC(SC)=NC1c1ccccc1 (stereo not given) | inactive
CCN(CC)S(=O)(=O)c1ccc2c(c1)N(CC(=O)NCC(C)c1ccccc1)C(=O)CO2 (stereo not given) | inactive
CCOc1ccc(Nc2c(S(=O)(=O)c3ccccc3)cnc3ccccc23)cc1 | inactive
O=C(NCc1ccccc1)c1cccc(NC(=O)N2CCSc3ncccc32)c1 | inactive
CN1CCN(C2(CNC(=O)COc3ccc(C(C)(C)C)cc3)CCCCC2)CC1 | inactive
CN(C)S(=O)(=O)c1cccc(NC(=O)COC(=O)C2(c3ccccc3F)CCCC2)c1 | inactive
Cc1ccc2nc(N3C(=O)C(O)=C(C(=O)c4ccco4)C3c3cccc(O)c3)sc2c1 (stereo not given) | 15.8 µM (active)
Cc1ccc(C)c(N2CCN(CCCNC(=O)Nc3ccc(Cl)cc3)CC2)c1 | inactive
CC(C)S(=O)(=O)c1oc(-c2ccc(F)cc2)nc1S(=O)(=O)c1ccc(F)cc1 | inactive
COc1ccc(OCCCn2c(C)nc3cc(C)c(C)cc32)cc1 | inactive
CC(C)Cc1ccc(-c2cc3nc(NCc4cccc(Cl)c4)ccn3n2)cc1 | inactive
COC(=O)c1cc2occc2n1Cc1nc(-c2ccc(C)cc2)oc1C | inactive
Cc1ccc(Cl)cc1N(C)C(=O)C1CCCN(c2ncnc3onc(-c4ccc(F)cc4)c23)C1 (stereo not given) | inactive
Cc1ccc(NC(=O)CSc2nc3ccccc3c3nc(CCn4cncc4C)nn23)cc1F | inactive
CC(C)(C)c1ccc(C(=O)Nc2ccc3c(c2)CCCN3C(=O)c2cccs2)cc1 | inactive
CCCn1c2ccccc2c2cnn(CC(=O)NCC3CCN(Cc4ccc(C)cc4)CC3)c(=O)c21 | inactive

Compound | Potency
Cc1ccccc1C(=O)Nc1nnc(S(=O)(=O)N(C)c2ccc(Cl)cc2)s1 | inactive
CCN(CC(=O)Nc1ccc(Cl)c(S(=O)(=O)N(C)C)c1)Cc1nc2ccccc2c(=O)[nH]1 | 31.6 µM (active)
O=C(CCS(=O)(=O)c1cc(Br)cc2c1N(C(=O)C1CC1)CC2)Nc1ccc(Br)cc1F | inactive
COCCCNc1ccn2nc(-c3ccc(CC(C)C)cc3)cc2n1 | 25.1 µM (active)
CC(C)(C)c1ccc(S(=O)(=O)Nc2ccc(O)c(Sc3nc4ccccc4s3)c2)cc1 | inactive
CON(C)S(=O)(=O)c1ccc2c(c1)NC(=O)C1CCCN21 (stereo not given) | 28.2 µM (active)
CCOC(=O)C1=C(C)NC2=C(C(=O)CC(C)(C)C2)C1c1ccsc1 (stereo not given) | inactive
Cc1ccc(NC(=O)C2CCN(S(=O)(=O)c3cc(-c4noc(C)n4)ccc3C)CC2)c(C)c1 | inactive
Cc1c(NC(=O)Cc2ccccc2)cccc1-c1nc2cccnc2s1 | inactive
CC(C)(C)OC(=O)C[C@@H]1C/C=C\C[C@@H](CC(=O)N[C@H](CO)Cc2ccccc2)C(=O)NC[C@@H](c2ccccc2)OC1=O | inactive
CCOc1ccc(N=Cc2c(O)n(-c3cccc(C)n3)c(=O)c3ccccc23)cc1 | 8.91 µM (active)
CCC1CCCCN1C(=O)Cn1c(=O)n(CCCCCC(=O)NCc2ccccc2)c(=O)c2sccc21 (stereo not given) | inactive
CC(=O)c1sc(N2C(=O)c3oc4ccccc4c(=O)c3C2c2ccc(C)cc2)nc1C (stereo not given) | inactive
CCCn1c(C)cc(/C=C(\C#N)C(=O)OCC(=O)Nc2cc(OC)c(OC)c(OC)c2)c1C | inactive
O=C(CN1CCOCC1)Nc1c(Cl)cc(Cl)cc1Cl | inactive
CCN(CCCNC(=O)c1cc2c(=O)n(CC)c3ccccc3c2s1)Cc1ccccc1 | inactive
Cc1cccc(CSc2nc3ccncc3n2CC(=O)N(C)C2CCCCC2)c1 | inactive
CCc1ccccc1NC(=O)CSc1nnc(-c2ccccc2)c(-c2ccccc2)n1 | inactive
C#CCOCCOCCOCCNc1nc(N2CCN(C(=O)CCCCCCCCCCNC(=O)[C@H](CCCCN)n3cc(C)nn3)CC2)nc(N2CCN(C(=O)CCCCCCCCCCNC(=O)[C@H](CO)n3cc(CCCSC)nn3)CC2)n1 | 11.2 µM (active)
COC(=O)[C@]12C[C@H](CC(=O)NCc3cccc4ccccc34)C(=O)N(CCc3ccc(OC)c(OC)c3)C1=C[C@H](C1CCCC1)O[C@@H]2C | 12.6 µM (active)
COC(=O)c1ccccc1NC(=O)c1ccc2c(=O)n3c(nc2c1)CCCCC3 | inactive
